Results filed as inconclusive are left out. A call without a number means that no potency is given here. Calls of active or inactive are those of the source. The call rests on the fitted dose curve; in most records, active means well fitted curve in the direction sought with a large enough effect; inconclusive means small, poorly fitted or top-dose-only effect, or another doubt; inactive means no such curve, though single readings can be large; an effect the other way counts as inactive or inconclusive.
Key:
[1] = target: Aldehyde dehydrogenase, mitochondrial (Homo sapiens) (UniProt P05091); test: qHTS for Inhibitors of the Aldehyde Dehydrogenase Family (ALDH2) Primary screen (AID 2061308); further: nearly all actives have a fitted effect of over 55% in size
[2] = target: Retinaldehyde dehydrogenase 3 (Homo sapiens) (UniProt P47895); test: qHTS for Inhibitors of the Aldehyde Dehydrogenase Family (ALDH1A3) Primary screen (AID 2061315)

O=C(/C=C/c1ccccc1Br)NCCc1nc2ccccc2[nH]1
Potency [1]: inactive | Potency [2]: inactive

NC(=O)C1CCN(c2nc(-c3ccc4c(c3)CCO4)cs2)CC1
Potency [1]: inactive | Potency [2]: inactive

O=C(O)c1ccc2c(c1)C(=O)N([C@@H](C(=O)O)C(c1ccccc1)c1ccccc1)C2=O
Potency [1]: inactive | Potency [2]: inactive

COc1cccc(S(=O)(=O)Nc2cnccc2C(=O)Nc2nc(-c3ccccc3)cs2)c1
Potency [1]: inactive | Potency [2]: inactive

COc1ccccc1C1c2c(ncn(-c3ccccc3)c2=N)Oc2ccc3ccccc3c21 (stereo unspecified)
Potency [1]: inactive | Potency [2]: inactive

Cc1ccc(OCCCn2c(CCNC(=O)C3CCCCC3)nc3ccccc32)cc1
Potency [1]: inactive | Potency [2]: inactive

O=C1CCc2cc(S(=O)(=O)Nc3ccc4c(c3)OCCO4)ccc2N1
Potency [1]: inactive | Potency [2]: inactive

CC(=O)Nc1sc2c(c1-c1ccc3[nH]ccc3c1)CCNC2
Potency [1]: inactive | Potency [2]: inactive

O=C1CN(S(=O)(=O)c2ccc3c(c2)OCCO3)CCN1S(=O)(=O)c1c(F)cccc1F
Potency [1]: inactive | Potency [2]: inactive

Cc1cc(C)nc(NC(=S)N2CCN(c3cccc(C(F)(F)F)n3)CC2)c1
Potency [1]: inactive | Potency [2]: inactive

Cc1c(P(=S)(c2ccccc2)c2ccccc2)c2ccccc2n1C(=O)NCc1ccccc1
Potency [1]: inactive | Potency [2]: inactive

CC(C)(C)c1cccc(-n2cnc3cc(C(=O)N4CCCCC4)ccc32)c1
Potency [1]: inactive | Potency [2]: inactive

O=S(=O)(c1ccc2c(c1)OCCO2)N1CCN(S(=O)(=O)c2ccc3c(c2)OCCO3)CC1
Potency [1]: inactive | Potency [2]: inactive

CC(C)c1ccccc1-c1nc(NCc2ccc(-c3cccnc3)cc2)c2ccsc2n1
Potency [1]: inactive | Potency [2]: inactive

Cc1cc(NS(=O)(=O)c2ccc(C(=O)NCc3ccc(Cl)c(Cl)c3)cc2)no1
Potency [1]: inactive | Potency [2]: inactive

O=C(Nc1ccc(S(=O)(=O)Nc2nccs2)cc1)[C@@H]1CC[C@H](C(=O)c2ccccc2)C1
Potency [1]: inactive | Potency [2]: inactive

CCN1CCCC1Cn1c(-c2ccccc2)nc2c(NCc3ccccc3)nc(C)nc21 (stereo unspecified)
Potency [1]: inactive | Potency [2]: inactive

N#Cc1nc(Nc2cc(F)cc(F)c2)c2ncn(CCCN3CCCC3)c2n1
Potency [1]: inactive | Potency [2]: inactive

O=C(Nc1nc(-c2ccccc2)cs1)c1cccc(NS(=O)(=O)c2nccs2)c1
Potency [1]: inactive | Potency [2]: inactive

Cc1ccccc1C(=O)N1CCc2cc(-c3nc(NC(=O)c4ccc5c(c4)OCO5)sc3C)ccc21
Potency [1]: inactive | Potency [2]: inactive

O=C(OCC#CCSc1nnc(-c2cccc3ccccc23)o1)c1cnc[nH]1
Potency [1]: inactive | Potency [2]: inactive

O=C(NCc1ccc(F)cc1)n1cc(P(=S)(c2ccccc2)c2ccccc2)c2ccccc21
Potency [1]: inactive | Potency [2]: inactive

CC(C)(C)OC(=O)CC(=O)NNC(=O)c1cc2ccccc2[nH]1
Potency [1]: inactive | Potency [2]: inactive

CC(C)CCn1c(CN2CCN(C(=O)C(C)C)CC2)nc2c1c(=O)n(C)c(=O)n2C
Potency [1]: inactive | Potency [2]: inactive

Cc1cc(C)nc(NC(=S)N2CCN(S(=O)(=O)c3cccc(C(F)(F)F)c3)CC2)c1
Potency [1]: inactive | Potency [2]: inactive

O=C(Nc1nc(-c2ccccc2)cs1)c1ccncc1NS(=O)(=O)c1ccccc1
Potency [1]: inactive | Potency [2]: inactive

CCCCCCCCn1cc(CN(CC)CC)c2cc(-c3cnc(N)nc3)ccc21
Potency [1]: inactive | Potency [2]: inactive

CC1CC(=O)NN=C1c1ccc(NCC(C)(C)NCC(O)COc2cc(Cl)ccc2C#N)cc1 (stereo unspecified)
Potency [1]: inactive | Potency [2]: inactive

CCn1cnc2c(NCc3cccnc3)nc(C#N)nc21
Potency [1]: inactive | Potency [2]: inactive

CC(C)(C)n1nc(Cc2cccc([N+](=O)[O-])c2)c2c(N)ncnc21
Potency [1]: inactive | Potency [2]: inactive

CC(=O)c1ccc(O[C@@H]2O[C@H](CO)[C@@H](O)[C@H](O)[C@H]2O)cc1
Potency [1]: inactive | Potency [2]: inactive

O=S(=O)(Nc1nc(-c2ccccc2C(F)(F)F)nc2ccccc12)c1ccc(Br)cc1
Potency [1]: inactive | Potency [2]: inactive

CCN(CC)CCn1c(-c2ccccc2)nc2c(NCc3ccccc3)nc(C)nc21
Potency [1]: inactive | Potency [2]: inactive

CCCCCn1ncc2c3sc(C)cc3n(C)c2c1=O
Potency [1]: inactive | Potency [2]: inactive

Cc1cc(-c2nnc3n2CCC3)c(C)n1-c1ccccc1
Potency [1]: inactive | Potency [2]: inactive

CC1=CCC(O)C2(C)CCC3C(C)C(=O)OC3C12 (stereo unspecified)
Potency [1]: inactive | Potency [2]: inactive

Cc1cc2c(s1)c1cnn(Cc3c(F)cc(F)cc3F)c(=O)c1n2C
Potency [1]: inactive | Potency [2]: inactive

O=S(=O)(c1cccc(-c2n[nH]c(=S)n2-c2ccccc2)c1)N1CCCC1
Potency [1]: inactive | Potency [2]: inactive

COC(=O)c1ccc(Cn2ncc3c4sc(C)cc4n(C)c3c2=O)cc1
Potency [1]: inactive | Potency [2]: inactive

O=c1ccc2ccc(OCCCCN3CCN(c4cccc5sccc45)CC3)cc2[nH]1
Potency [1]: inactive | Potency [2]: inactive

CC(Nc1nc(-c2ccccc2C(F)(F)F)nc2ccccc12)c1ccc(-c2ccccc2)cc1 (stereo unspecified)
Potency [1]: inactive | Potency [2]: inactive

N#Cc1ccccc1Nc1ncc(-c2cccc3ccccc23)o1
Potency [1]: inactive | Potency [2]: inactive

Cc1cccc(-n2cnc3cc(C(=O)N4CCC(Cc5ccccc5)CC4)ccc32)c1
Potency [1]: inactive | Potency [2]: inactive

COc1ccc(C2Nc3ccccc3C(=O)N2Cc2cccnc2)cc1COc1c(C)cc(NC(C)=O)cc1C (stereo unspecified)
Potency [1]: inactive | Potency [2]: inactive

Cc1c(P(=S)(c2ccccc2)c2ccccc2)c2ccccc2n1CCCc1ccccc1
Potency [1]: inactive | Potency [2]: inactive

C=CCNc1oc(-c2cccc(F)c2)nc1C#N
Potency [1]: inactive | Potency [2]: inactive

CN1CCC(N(Cc2cccs2)c2ccccc2)CC1
Potency [1]: inactive | Potency [2]: inactive

O=C(CSc1nnc(-c2cccc(S(=O)(=O)N3CCCC3)c2)n1-c1ccccc1)Nc1ccc(C(=O)O)cc1
Potency [1]: inactive | Potency [2]: inactive

C=CC(C)(C)C12CC3C(=O)N4C(CC5(C(C)(C)C=C)c6ccccc6NC45)C(=O)N3C1Nc1ccccc12 (stereo unspecified)
Potency [1]: inactive | Potency [2]: inactive

Cc1ccc(OCCn2c(CCNC(=O)c3ccncc3)nc3ccccc32)cc1
Potency [1]: inactive | Potency [2]: inactive

NCc1ccc(Nc2ncc(F)c(Nc3ccccc3)n2)cc1
Potency [1]: inactive | Potency [2]: inactive

Fc1ccccc1-c1nc(NCc2ccc(-c3cccnc3)cc2)c2ccccc2n1
Potency [1]: inactive | Potency [2]: inactive

C/C=C1\[C@H](O[C@@H]2O[C@H](CO)[C@@H](O)[C@H](O)[C@H]2O)OC=C2C(=O)OCCc3ccc(O)c(c3)Oc3ccc(cc3)CCOC(=O)C[C@H]21
Potency [1]: inactive | Potency [2]: inactive

CCCn1c(-c2ccc(F)cc2)nc2c(NCC3CCN(C)CC3)nc(C)nc21
Potency [1]: inactive | Potency [2]: inactive

COc1cccc(O)c1CNc1ccc(S(=O)(=O)Nc2nccs2)cc1
Potency [1]: inactive | Potency [2]: inactive

Cc1ccc(OCCn2c(CCNC(=O)/C=C/c3ccccc3Br)nc3ccccc32)cc1
Potency [1]: inactive | Potency [2]: inactive

O=C(COC(=O)CNC(=O)c1ccccc1Cl)Nc1cc(C(F)(F)F)ccc1Cl
Potency [1]: inactive | Potency [2]: inactive

Cc1c(Cl)cccc1S(=O)(=O)Nc1nc(NCCc2ccccc2)nc2c1CN(Cc1ccccc1)CC2
Potency [1]: inactive | Potency [2]: inactive

COc1ccc2nc(-c3cccc(F)c3)sc2c1
Potency [1]: inactive | Potency [2]: inactive

Cc1noc(C)c1-c1ccc2ncnc(NCc3ccc(C(F)(F)F)cc3)c2c1
Potency [1]: inactive | Potency [2]: inactive

CCCn1c(C)nc2c(N(CCN(C)C)Cc3ccccc3)nc(C)nc21
Potency [1]: inactive | Potency [2]: inactive

O=C(O)c1ccc(O)c2ncc(N3CCCC3)cc12
Potency [1]: inactive | Potency [2]: inactive

O=C1CCCC2=C1C(c1[nH]ncc1Cl)NC(=NCc1ccccn1)N2 (stereo unspecified)
Potency [1]: inactive | Potency [2]: inactive

COc1cc(OC)cc(-c2nnc3n2N=C(c2ccc(OC)c(OC)c2)CS3)c1
Potency [1]: inactive | Potency [2]: inactive

O=S(=O)(NCC1CN(S(=O)(=O)c2c(F)cccc2F)C1)c1ccc2c(c1)OCCO2
Potency [1]: inactive | Potency [2]: inactive

Cc1nnc(-c2cnn(C)c2N)n1CCCc1cccnc1
Potency [1]: inactive | Potency [2]: inactive

Cc1cc(C)nc(NC(=S)N2CC3CN(c4ccc(Cl)cc4C(F)(F)F)CC3C2)c1 (stereo unspecified)
Potency [1]: inactive | Potency [2]: inactive

O=C(Nc1nc(-c2ccccc2)cs1)c1ccncc1NS(=O)(=O)c1cccc(Cl)c1
Potency [1]: inactive | Potency [2]: inactive

Cn1c2ccsc2c2cnn(Cc3ccc(F)cc3)c(=O)c21
Potency [1]: inactive | Potency [2]: inactive

FC(F)(F)c1ccccc1-c1nc(NCc2cccc(Cl)c2)c2ccccc2n1
Potency [1]: inactive | Potency [2]: inactive

O=C(Nc1nnc(-c2ccncc2)s1)Nc1ccc(Cl)cc1Cl
Potency [1]: inactive | Potency [2]: inactive

Cc1cn([C@H]2C[C@H](N[S+](=O)([O-])Cc3cccc([N+](=O)[O-])c3)[C@@H](CO)O2)c(=O)[nH]c1=O
Potency [1]: inactive | Potency [2]: inactive

Cc1ccc(S(=O)(=O)Nc2cnccc2C(=O)Nc2ccc(-c3nc4ccccc4[nH]3)cc2)cc1
Potency [1]: inactive | Potency [2]: inactive

CC(=O)O[C@@](C)(C(=O)/C=C/C(C)(C)O)[C@H]1[C@H](O)C[C@@]2(C)[C@@H]3CC=C4[C@@H](C=C(O)C(=O)C4(C)C)[C@]3(C)C(=O)C[C@]12C
Potency [1]: inactive | Potency [2]: inactive

Fc1cc(Nc2nc(-c3ccncc3)nc3ccccc23)ccc1-c1cccc(OC(F)(F)F)c1
Potency [1]: inactive | Potency [2]: inactive

O=C(c1ccc[nH]1)c1cc(Cl)ccc1NC(=O)[C@@H]1CCCN1
Potency [1]: inactive | Potency [2]: inactive

O=[S+]([O-])(c1ccc2ncsc2c1)N1CCN([S+](=O)([O-])c2c(F)cccc2F)CC1
Potency [1]: inactive | Potency [2]: inactive

CCCn1c(-c2ccc(F)cc2)nc2c(NC3CCN(Cc4ccccc4)CC3)nc(C)nc21
Potency [1]: inactive | Potency [2]: inactive

COc1ccc(C(=O)N(Cc2ccccc2)Cc2cccs2)c(O)c1
Potency [1]: inactive | Potency [2]: inactive

Cc1noc(C)c1-c1ccc2ncnc(NCC3CCN(C)CC3)c2c1
Potency [1]: inactive | Potency [2]: inactive

COc1ccc(CNc2nc(-c3ccccc3C(F)(F)F)nc3ccccc23)cc1
Potency [1]: inactive | Potency [2]: inactive

FC(F)(F)c1ccccc1-c1nc(NCc2ccc(-c3cccnc3)cc2)c2[nH]cnc2n1
Potency [1]: inactive | Potency [2]: inactive

CCOC(=O)c1cnc2ccc(-c3cncc(NS(=O)(=O)c4ccccc4)c3)cn12
Potency [1]: inactive | Potency [2]: inactive
